This excerpt belongs to a sample that is enriched for hits.
Pf Dd2 inh – inhibitors of Plasmodium falciparum Dd2 growth | P. falciparum Dd2 growth, SYBR Green, 72 h | Potency, µM (highest dose often 28.9 µM), for inactives: at the highest dose activity, negative = inhibition, most hits filed as inhibitors | 4.3% of 120,000 active | AID 1347417; active = well fitted inhibition curve with a large enough effect;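 also: plate controls were DMSO vehicle for no effect and reference drug for full effect; nearly all actives have a fitted effect of over 65% in size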
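Readout: SYBR Green fluorescence, 485 nm excitation, 535 nm emission, after ~16 h lysis at 37C. Before that, Dd2-infected red cells (2.5% hematocrit) grew 72 h with compound, 29 uM top final concentration.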
Numbers without * were called inactive; i = inactive; [ ] = remark or other dose. Potency is read from the fitted curve at half-maximal effect.

SMILES | Pf Dd2 inh
Cc1c(Cl)cc(C(=O)N(C)CCC2CCOCC2)cc1Cl | -13.6%
CN1C(=O)C(Cc2nc(-c3ccc4nc[nH]c4c3)no2)N(C)C1=O (stereo not given) | -12.6%
Cn1nc(C2CCN(C(=O)C3CCCO3)CC2)c2c1CCOC2 (stereo not given) | 17.0%[5.79 µM]
O=C1NCCCCCCN(C(=O)CN2CCCC2=O)[C@H]2C[C@H](c3nc(Cc4ccccc4)no3)C[C@@H]12 | -29.3%
Cc1cccc(NC(=O)c2c(NC(=O)c3ccccc3)sc3c2CCCC3)c1 | 35.7%
COc1ccc(-n2ncc(C(=O)Nc3ccc(C)cc3Cl)c2C2CCN(C(=O)OC(C)(C)C)CC2)cc1 | -6.7%
COc1ccccc1C(=O)N1CCC2(CC1)CN[S+](=O)([O-])c1ccccc1N2 | -4.2%
CN(C)Cc1ccc(-c2cc(-c3cn[nH]c3)c3cncn3c2)cc1 | 10.6%[44.1 µM]
COc1ccc(CN2C(=O)COC[C@H]2C(=O)NCCc2c[nH]c3ccccc23)c(OC)c1 | i
Cc1ccccc1NC(=O)CN1C(=O)C(c2ccccc2)=NC12CCCCC2 | i
CCc1cccc(CC)c1NC(=O)C1CCC(CNS(=O)(=O)c2cccc3nsnc23)CC1 (stereo not given) | 3.16µM*
O=C(c1c[nH]c2ccccc12)N1CCC2(CC1)CN(c1ccncn1)CC2CO (stereo not given) | 5.62µM*
COCCOc1cc(=O)n2c(c1C(=O)NCc1ccccc1OC)CCOCC2 | -19.0%
Cc1ccc(NC(=O)N2CCC(OC3CCN(S(C)(=O)=O)CC3)CC2)cc1C | i
Cc1ccc(C(=O)N2CCN(C3CCN(CCC(C)C)C3=O)CC2)cc1 (stereo not given) | -24.3%
O=C(Nc1ccccc1)N1Cc2[nH]cnc2C[C@H]1c1nc(-c2ccccc2)no1 | i
CNC(=O)c1noc([C@@H]2CC(F)(F)CN2C2CCOCC2)n1 | 11.7%
O=C(c1ccc(Cl)cc1)N1CCC2(CC1)COc1ccccc1[S+](=O)([O-])N2 | 6.5%
CN(C)c1ccc(CN2CC[C@H](c3nc4ccc(C(F)(F)F)cc4[nH]3)C2)cc1 | 5.62µM*
CCc1ccc(NC(=O)c2cnn(-c3c(C)cccc3C)c2C2CCN(C(=O)OC(C)(C)C)CC2)cc1 | -9.8%
Cc1ccc(C)c(CN2C(=O)C(=O)c3ccccc32)c1 | -23.4%
O=[S+]([O-])(c1ccccc1)N1CCCC2(CC(c3cccnc3)=NO2)C1 (stereo not given) | 0.3%
COC1CCCOC12CCN(C(=O)CCCn1cncn1)CC2 (stereo not given) | -3.7%
O=C(Cc1ccccc1)N1CCOC2(CCN(C(=O)c3ccccc3)CC2)C1 | 13.5%
COc1ccc(C(=O)N[C@H]2C[C@@H](Cc3cc(-c4ccccc4)on3)C2(C)C)cc1 | 4.47µM*
SMILES | Pf Dd2 inh
COc1cc(Cl)c(C)cc1NC(=O)c1cn(CC(C)C)c(=O)c2cc(OC)c(OC)cc12 | -0.3%
COc1ccc(-c2cc3c(ccn3C)c(C(=O)NCCc3cnc[nH]3)n2)cn1 | i
COc1cc2c(cc1OC)C(COc1ccc3c(C)cc(=O)oc3c1)N(C(=O)c1ccc(C)c(C)c1)CC2 (stereo not given) | 5.01µM*
Cc1ccc(CN2C(=O)OC(c3cccc(NC(=O)c4ccccc4)c3)C2C(=O)NCCC(C)C)cc1 (stereo not given) | 7.08µM*
C[C@@]1(NC(=O)Cc2ccccc2)OC[C@H]2CC[C@@H](C(=O)Nc3ccc(OC(F)(F)F)cc3)N2C1=O | 10.7%
Cc1cc(C)cc(-c2ccccc2CN)c1 | 12.6µM*
COCCNC(=O)[C@@H]1C[C@H](Oc2ccccc2)CN1C(=O)COc1ccccc1 | 6.0%
COc1ccccc1NC(=O)c1c(NC(=O)c2ccccc2Cl)sc2c1CCC2 | -14.4%
Cc1ncccc1C(=O)N1CCCC(c2nc(-c3ccccc3)no2)CCNC(=O)CC1 (stereo not given) | i
O=C(c1ccco1)N1CCC(Cc2nc(C3CCOCC3)no2)CC1 | 2.9%
C[S+](=O)([O-])N1CC2(CCCN2CC2CCCCC2)Cc2ccccc21 (stereo not given) | 8.91µM*
O=C(Nc1ccc(-c2nc3cc(NC(=O)c4ccc(F)cc4)ccc3o2)cc1)c1ccc(F)cc1 | 0.6%
O=C(CC1CCOCC1)NCc1cc(F)ccc1F | 48.9%
Cc1cccc(NC(=O)CSc2nc3c([nH]c4ccccc43)c(=O)n2C)c1 | 3.7%
Cn1cc(CCC(=O)N2CCN(Cc3ccccc3)CC(O)C2)cn1 (stereo not given) | -18.8%
COc1cccc(CCC(=O)N2CCC3(CC2)N=C(c2ccccc2)NO3)c1 | 11.2µM*
COc1ccc(N2CCN(C3CCCN(CC(N)=O)C3)CC2)cc1 (stereo not given) | -13.1%
CCCOC(=O)N1CCC2(CC1)CC(c1ccccc1)C(=O)N(C)C2 (stereo not given) | -16.5%
COCCN(Cc1cccs1)C(=O)CN1CC2CC(C1)[C@H]1CCCC(=O)N1C2 (stereo not given in full) | -1.3%
NC(=O)c1nc(Nc2ccccc2)sc1NC(=O)c1c(F)cccc1F | 52.7%
CC#CCn1cc2c3c(cccc31)[C@H](CC(C)C)N[C@H](C(=O)N1CCOCC1)C2 | i
CC1=Nc2cc(C(=O)NC3CCCC3)ccc2Sc2ccc(Br)cc21 | 7.94µM*
CCCCn1cc(S(=O)(=O)c2cccc(C)c2)c(=O)c2cc(F)c(N3CCOCC3)cc21 | -27.9%
CCC(=O)N1CCc2cc(Br)cc(S(=O)(=O)N3CCN(c4ccccc4)CC3)c21 | -3.4%
Cc1ccc2c(c1)NC(=O)C(CC(=O)Nc1cc(Cl)ccc1C)O2 (stereo not given) | 2.0%
SMILES | Pf Dd2 inh
CCn1cc(CNCc2ccc(OCC(O)CN3CCSCC3)c(OC)c2)cn1 (stereo not given) | -3.5%
COc1cccc(CN2C(=O)c3ccccc3Sc3ccc(C(=O)NCCc4ccc(Cl)cc4)cc32)c1 | 11.2µM*
COCCC(=O)N[C@H]1CC[C@]2(C)CC[C@@H]([C@H](C)C(=O)NC(C)(C)C)[C@H](O)[C@H]2[C@@H]1C | -13.6%[44.1 µM]
Cn1ccnc1CNC(=O)C[C@@H]1C[C@H]2O[C@H](CNCc3cnccc3Cl)[C@@H](O)[C@H]2O1 | 0.4%
CCN(CC)CCCNC(=O)Cc1csc2nc(-c3ccc(Cl)cc3)cn12 | 8.91µM*
CCCS(=O)(=O)N1CCCN(Cc2ccncc2)C(c2ccccc2)CC(=O)NCC1 (stereo not given) | 14.1µM*
CCN1CCN(C(c2ccccc2F)c2c(O)cc(C)n(CCOC)c2=O)CC1 (stereo not given) | i
Cc1ccccc1-c1noc(CNCc2nc3ccc(Cl)cc3[nH]2)n1 | -4.9%
COc1ccc(NC(=O)N2C[C@@H](F)[C@@H](OCc3nc4ccccc4[nH]3)C2)cc1 | -16.9%[44.1 µM]
Cc1ccc(C2NC(=O)N(CC(=O)Nc3ccc(C(C)C)cc3)C3=C2C(=O)OC3)cc1 (stereo not given) | -20.0%
O=C(c1ccc(C2CCNC2)cc1)N(Cc1ccccc1)CC1CCC1 (stereo not given) | 12.6µM*
O=C(NCc1nnc2c(-c3nc(C4CC4)no3)cccn12)C1CCCC1 | i
CCc1[nH]c2c(CNC(=O)C(C)O)cc(C)cc2c1C (stereo not given) | -6.1%
O=C(NCc1cccs1)c1cc2n(n1)CC(c1ccc3c(c1)OCO3)OC2 (stereo not given) | i
CCn1ncc(N2CCCC(CC(=O)NCc3ccc(Cl)cc3)C2)cc1=O (stereo not given) | i
COCCn1c(=O)n([C@H]2CCCN(C(=O)C3CCCCC3)C2)c2ncccc21 | -12.0%
Cc1nc2c(c(-c3ccc(O)cc3)n1)CN(Cc1ccc(OC(F)(F)F)cc1)CC2 | -1.2%
CC(C)c1ccc(C(=O)N2CC(C(=O)NC3CCCCC3)C3(CCOCC3)C2)cc1 (stereo not given) | -17.0%

Screens (PubChem)
